Measurements taken from PubChem BioAssay (Tox21).
Records with an inconclusive call do not appear. Activity calls are given as the source filed them. Unless noted, calls come from the whole dose curve; as a rule, active = well fitted curve in the direction sought with a large enough effect in the repeat runs; inconclusive = weak or mixed curves; inactive = no such curve, though single readings can be large; an effect the other way counts as inactive or inconclusive.

What was measured:
[1] = qHTS assay to identify small molecule agonists of the constitutive androstane receptor (CAR) signaling pathway - cell viability counter screen (AID 1224836); note: nearly all actives have a fitted effect of over 45% in size; note: potency is the fitted concentration of half-maximal effect
How it was run: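 Using CellTiter-Fluor, viability of HepG2 cells harbouring hCAR and CYP2B6-2.2kb was measured following 23 h incubation with a 15-concentration compound series plus PK11195 (0.75 uM final).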

[2] = qHTS assay to identify small molecule antagonists of the constitutive androstane receptor (CAR) signaling pathway - cell viability counter screen (AID 1224837); note: nearly all actives have a fitted effect of over 45% in size; note: potency is the fitted concentration of half-maximal effect
How it was run: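 Counter screen run in HepG2-CYP2B6-hCAR cells: 4 hr settle, compound titration (15 concentrations) with 50 nM CITCO, 23 hr at 37 C/5% CO2, CellTiter-Fluor fluorescence.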

[3] = biological target: Nuclear receptor subfamily 1 group I member 3 (Homo sapiens) (UniProt Q14994); test: qHTS assay to identify small molecule antagonists of the constitutive androstane receptor (CAR) signaling pathway (AID 1224838);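 note: HepG2 cells stably expressing hCAR with CYP2B6 luciferase reporter stimulated by CITCO; nearly all actives have a fitted effect of over 40% in size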
How it was run: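 Cell line: HepG2 double-stable for hCAR and CYP2B6-2.2kb reporter. Agonist: CITCO, 50 nM final. Compounds: 15 concentrations, 24 h, 37 C. Detection: ONE-Glo luminescence.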

[4] = biological target: Nuclear receptor subfamily 1 group I member 3 (Homo sapiens) (UniProt Q14994); test: qHTS assay to identify small molecule agonists of the constitutive androstane receptor (CAR) signaling pathway (AID 1224839);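 note: HepG2 cells stably carrying human CAR and a CYP2B6 luciferase reporter; series mostly up to about 92 µM; nearly all actives have a fitted effect of over 15% in size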
How it was run: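 Double-stable HepG2 cells (hCAR, CYP2B6-2.2kb) seeded 4 h before compound addition. Exposure 24 h with 0.75 uM PK11195 final. Luciferase detected by ONE-Glo.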

[5] = qHTS assay to identify small molecule antagonists of the estrogen related receptor signaling pathway with the pleiotropic PPARgamma coactivator (PGC) from Tox21 10K library - cell viability counter screen (AID 1224840; active = well fitted cell-killing curve with a large enough effect in the repeat runs, not every such curve was filed as active; note: nearly all actives have a fitted effect of over 40% in size)
How it was run: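 Following seeding of 2,000 PGC/ERR cells/well and 6 hours' incubation, test compounds were delivered in DMSO. The plates then sat 17.5 hours at 37 C before a fluorogenic live-cell protease reagent (CellTiter-Fluor) was read after 30 min.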

[6] = qHTS assay to identify small molecule antagonists of the estrogen related receptor signaling pathway with the pleiotropic PPARgamma coactivator (PGC) from Tox21 10K library (AID 1224841; call rule not given here; note: series mostly up to about 92 µM; actives are mostly falling curves and most rising ones were filed inactive; nearly all actives have a fitted effect of over 50% in size)
How it was run: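 qHTS antagonist format: PGC/ERR cells, 2k/well, compound in DMSO by pin transfer after 6 h attachment, 18 h treatment at 37 C, One-Glo luminescence read at 30 min.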

[7] = qHTS assay to identify small molecule agonists of the estrogen related receptor signaling pathway with the pleiotropic PPARgamma coactivator (PGC) from Tox21 10K library (AID 1224842); note: nearly all actives have a fitted effect of over 15% in size
How it was run: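 PGC/ERR reporter cell line, 2,000 cells per well, incubated 6 h at 37 C before 23 nL compound in DMSO was added. After 18 h at 37 C, One-Glo luminescence read following 30 min at room temperature.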

[8] = biological target: Thyrotropin receptor (Homo sapiens) (UniProt P16473); test: qHTS assay to identify small molecule agonists of the thyroid stimulating hormone receptor (TSHR) signaling pathway (AID 1224843; calls by dose curve; note: nearly all actives have a fitted effect of over 45% in size; note: potency is the fitted concentration of half-maximal effect)
How it was run: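 Steps: seed 800 TSHR-HEK293 cells per well; add test compound and hold 30 min at ambient temperature; dispense cAMP-d2 then anti-cAMP cryptate; incubate 1 h at ambient; measure fluorescence intensity.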

[9] = qHTS assay to identify small molecule agonists of the hypoxia (HIF-1) signaling pathway - cell viability counter screen (AID 1224844; calls by dose curve; note: nearly all actives have a fitted effect of over 50% in size)
How it was run: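 Cells (HRE-bla ME-180, 2,000 per well) sat 5 hrs at 37C, got compound for 17 hrs, were read for CCF4-AM FRET, and were finally lysed with CellTiter-Glo for a 30 min room-temperature luminescence read.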

[10] = qHTS assay to identify small molecule agonists of H2AX (AID 1224845; active = well fitted activation curve with a large enough effect in the signal ratio in the repeat runs, not every such curve was filed as active; the % refers to the signal ratio)
How it was run: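 Wild-type CHO-K1 cells, plated overnight, exposed 3hr at 37C to 15 concentrations (0.76% DMSO final). Lysed, then HTRF anti-pH2AX (S139) cryptate and anti-H2AX-d2 antibodies, 24 hr room temperature; 665/620 nm emission read.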

Measured: Potency

Sequence of Thyrotropin receptor (Homo sapiens) (P16473 whole entry, looked up): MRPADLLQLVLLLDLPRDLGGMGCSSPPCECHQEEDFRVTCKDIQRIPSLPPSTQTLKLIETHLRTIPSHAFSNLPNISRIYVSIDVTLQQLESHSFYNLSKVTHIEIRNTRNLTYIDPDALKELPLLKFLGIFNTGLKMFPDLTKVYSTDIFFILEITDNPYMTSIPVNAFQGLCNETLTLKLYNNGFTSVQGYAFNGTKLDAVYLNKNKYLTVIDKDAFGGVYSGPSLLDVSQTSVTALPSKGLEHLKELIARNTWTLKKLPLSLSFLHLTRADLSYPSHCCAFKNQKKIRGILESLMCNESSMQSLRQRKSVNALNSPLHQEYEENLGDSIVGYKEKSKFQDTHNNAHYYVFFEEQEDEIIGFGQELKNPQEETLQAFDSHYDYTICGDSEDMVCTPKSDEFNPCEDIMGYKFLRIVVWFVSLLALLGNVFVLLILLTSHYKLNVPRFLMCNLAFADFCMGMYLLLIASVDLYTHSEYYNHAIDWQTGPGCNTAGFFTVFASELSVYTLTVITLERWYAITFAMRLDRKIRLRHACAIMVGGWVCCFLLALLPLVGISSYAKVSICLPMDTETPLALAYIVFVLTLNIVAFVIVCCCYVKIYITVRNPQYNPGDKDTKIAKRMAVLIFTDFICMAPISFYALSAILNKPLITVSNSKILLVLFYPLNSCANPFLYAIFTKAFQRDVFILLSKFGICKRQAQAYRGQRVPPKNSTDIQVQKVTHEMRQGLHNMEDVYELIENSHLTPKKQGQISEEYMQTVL
Sequence of Nuclear receptor subfamily 1 group I member 3 (Homo sapiens) (Q14994 whole entry, looked up): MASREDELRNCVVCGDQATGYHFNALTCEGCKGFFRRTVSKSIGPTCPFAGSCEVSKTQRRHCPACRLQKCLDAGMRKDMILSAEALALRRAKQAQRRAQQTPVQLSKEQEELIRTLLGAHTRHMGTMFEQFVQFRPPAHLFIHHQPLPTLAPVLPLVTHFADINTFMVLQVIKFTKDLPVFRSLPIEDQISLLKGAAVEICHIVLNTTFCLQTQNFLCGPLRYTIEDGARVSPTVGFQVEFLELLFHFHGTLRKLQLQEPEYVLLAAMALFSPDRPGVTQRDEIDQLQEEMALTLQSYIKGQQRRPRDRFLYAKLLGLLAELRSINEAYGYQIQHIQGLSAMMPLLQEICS

CCOC(/C=C(\C)CCC=C(C)C)OCC
inactive: all assays above

O=c1cccc[nH]1
inactive: all assays above

CCc1cccc(CC)c1N(COC)C(=O)CS(=O)(=O)O
not listed: [7] | [10]
inactive: all other assays above

C/C=C/C(=O)C1=C(C)CCCC1(C)C
not listed: [6] | [9]
inactive: all other assays above

O=C1OC(=O)c2cccc3cccc1c23
not listed: [8] | [10]
inactive: all other assays above

C(=C/c1ccccc1)/c1ccccc1
inactive: all assays above

CCCN(CCc1cccs1)[C@H]1CCc2c(O)cccc2C1
active: [8] 29.8 µM
inactive: all other assays above

CCCCCCCCCCCCCOP(=O)(O)O
not listed: [7] | [8]
inactive: all other assays above

ClC/C=C\CCl
not listed: [9]
inactive: all other assays above

CC(C)c1ccc(O)c(C(C)C)c1
not listed: [9]
inactive: all other assays above

CCCCCCS
not listed: [6] | [7]
inactive: all other assays above

COC(=O)CC#N
not listed: [6] | [7]
inactive: all other assays above

CC(C)=CCCC(C)CCOC(=O)C(C)C (stereo not given)
not listed: [6] | [7]
inactive: all other assays above

CCCC(O)C(O)CO (stereo not given)
not listed: [6] | [7]
inactive: all other assays above

COc1cccc(OC)c1O
not listed: [6] | [7]
inactive: all other assays above

CCCCCCCC(OC)OC
not listed: [6] | [7]
inactive: all other assays above

O=C(O)Cc1ccc(OCCNC[C@H](O)c2ccccc2)cc1
not listed: [6] | [7] | [10]
inactive: all other assays above

Brc1ccccn1
inactive: [1] | [2] | [3] | [4] | [5] | [8]

CC(C)(C)C1=CC(=O)C=C(C(C)(C)C)C1=O
not listed: [6] | [7]
inactive: all other assays above

CCN(CC)CCSC(=O)C(c1ccccc1)c1ccccc1
not listed: [6] | [7] | [10]
inactive: all other assays above

OCCCc1cccnc1
not listed: [6] | [7] | [9]
inactive: all other assays above

SCCCCCCCCS
not listed: [6] | [7] | [10]
inactive: all other assays above

OCCC(O)CO (stereo not given)
not listed: [6] | [7]
inactive: all other assays above

Cc1cccc(C)c1NC(=O)CN1CCN(CCCC(c2ccc(F)cc2)c2ccc(F)cc2)CC1
active: [1] 23.7 µM | [2] 23.7 µM
inactive: [3] | [4] | [5] | [8]

CN(C)CCN1CCOCC1
not listed: [6] | [7]
inactive: all other assays above

CCOCN(C(=O)CS(=O)(=O)O)c1c(C)cccc1CC
not listed: [6] | [7]
inactive: all other assays above
